Compound activity (PubChem)
FLuc counter = inhibits or activates purified firefly luciferase, miR-21 counter-screen | P08659 | 6.9% of 360,000 active | AID 588342 | purified FLuc, Km substrates, luminescence inhibition | Potency, µM (series often up to 57.5 µM), without a hit: at the top dose activity change, negative = inhibition, usual class: inhibitors;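 further: plate controls were vehicle for no effect and reference inhibitor for full effect; nearly all actives have a fitted effect of over 55% in size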
Target sequence (P08659 whole entry, looked up): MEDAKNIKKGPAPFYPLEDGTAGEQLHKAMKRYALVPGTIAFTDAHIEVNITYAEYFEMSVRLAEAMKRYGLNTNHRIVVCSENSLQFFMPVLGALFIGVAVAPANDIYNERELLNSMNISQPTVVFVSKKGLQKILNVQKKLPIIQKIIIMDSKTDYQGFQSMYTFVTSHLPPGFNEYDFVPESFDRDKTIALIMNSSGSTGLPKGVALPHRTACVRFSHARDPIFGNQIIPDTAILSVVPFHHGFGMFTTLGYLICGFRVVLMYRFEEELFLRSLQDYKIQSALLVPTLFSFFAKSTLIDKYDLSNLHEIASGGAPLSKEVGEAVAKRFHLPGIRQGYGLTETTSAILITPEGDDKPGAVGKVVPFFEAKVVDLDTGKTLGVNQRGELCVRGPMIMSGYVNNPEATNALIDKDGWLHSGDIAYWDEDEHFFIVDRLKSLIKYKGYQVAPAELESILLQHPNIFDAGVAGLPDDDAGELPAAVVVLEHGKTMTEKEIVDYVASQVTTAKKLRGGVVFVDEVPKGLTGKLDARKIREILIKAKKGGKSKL
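Biochemical qHTS of compounds, final roughly 60 µM downward over six points, against 10 nM purified firefly luciferase using Km concentrations of substrates (10 uM D-luciferin, 10 uM ATP) in Tris acetate pH 7.5 buffer; luminescence output.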
ELG1 genotoxic = induces genotoxicity in HEK293T cells with luciferase-tagged ELG1. HEK293T ELG1-luciferase reporter, luminescence, 16 h. Potency, µM (series often up to 46 µM), inactives show at the top dose activity change, positive = activation, actives largely listed as activators. 1.3% of 330,000 active; further: % of control where 0% means no effect; nearly all actives have a fitted effect of over 60% in size
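HEK293T cells expressing luciferase-tagged ELG1 were exposed to compound or DMSO vehicle for 16 hr at 37 °C and 5% CO2. Luciferase activity was then measured with ONE-Glo after 30 min at room temperature.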
KinaseGlo FLuc = blocks Kinase-Glo luciferase, a counter-screen artifact; Q27757; Kinase-Glo luciferase, ATP luminescence, 8 min; Potency, µM (highest dose often 38.3 µM), for the others: at the highest dose activity change, negative = inhibition, most hits filed as inhibitors; 0.28% of 200,000 active; AID 1379; further: on the % scale 0 is the no-effect control and ±100 the full control effect; nearly all actives have a fitted effect of over 60% in size
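Kinase-Glo luciferase light output from ATP and luciferin was measured with 10 uM ATP, within the enzyme's linear range. Buffer: 50 mM imidazole pH 7.2, 50 mM KCl, 7 mM MgCl2, 0.01% Tween 20, 0.05% BSA; luminescence read after 8 min at ambient temperature.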
SMN2 splice enh = enhancers of SMN2 splice variant expression; 2.8% of 210,000 active; AID 1458; HEK293 SMN2-luciferase splicing reporter, luminescence, 30-36 h; Potency, µM (titrated, usually from 46.1 µM), for the others: at the highest dose activity change, positive = activation, usual class: activators; further: % of control where 0% means no effect; nearly all actives have a fitted effect of over 55% in size
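HEK293 cells carry an SMN2 […]–luciferase reporter in which exon 7 inclusion puts luciferase in frame. Cells were plated 10-12 h before compound addition, then incubated 30-36 h at 37C. ONE-Glo luminescence was read; sodium butyrate at 4.5 mM final served as control.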
NPC1 prom act = NPC1 promoter activation | Huh7 NPC1 promoter luciferase reporter, 24 h | 2.4% of 320,000 active | AID 485313 | Potency, µM (doses to about 9.22 µM), without a hit: at the top dose activation, usual class: activators; further: % of control where 0% means no effect; nearly all actives have a fitted effect of over 60% in size
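Huh7 cells stably carrying NPC1 promoter–luciferase, plated in Opti-MEM with 10% FBS for 2 h, were exposed to compound in DMSO for 24 h at 37 °C; luciferase reagent was added for 10 min and luminescence read.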
Rab9 prom act = Rab9 promoter activation. Huh7 Rab9 promoter-luciferase reporter, luminescence, 24 h. Potency, µM (highest dose often 9.22 µM), without a hit: at the highest dose activation, negative = inhibition, hits mostly activators. 2.8% of 320,000 active. AID 485297; further: % of control where 0% means no effect; nearly all actives have a fitted effect of over 60% in size
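Using Huh7 cells stably transfected with Rab9 promoter–luciferase, compounds were incubated 24 h at 37 °C, 5% CO2; luciferase luminescence was read 10 min after reagent addition.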
The depositor's hits bear a star; ? = inconclusive; . = no result given; [ ] = remark or other dose. An excerpt weighted towards active compounds, which were near 7.5% of everything screened. The call rests on the fitted dose curve; in most records, active means well fitted curve in the direction sought with a large enough effect; inconclusive means small, poorly fitted or top-dose-only effect, or another doubt; inactive means no such curve, though single readings can be large; an effect the other way counts as inactive or inconclusive. Potency means the concentration at half of the fitted maximal effect.

SMILES | FLuc counter | ELG1 genotoxic | KinaseGlo FLuc | SMN2 splice enh | NPC1 prom act | Rab9 prom act
COc1ccc(NC(=O)C(=O)c2cn(CC(=O)N3CCCC3)c3ccccc23)c(OC)c1 | 4.8µM* | ? | . | . | ? | ?
COc1ccc(-c2cnc(C)o2)cc1S(=O)(=O)Nc1ccc(F)cc1F | 4% | . | . | . | . | .
O=C(Nc1nnc(C(F)(F)F)s1)C1COc2ccccc2O1 (stereo not drawn) | ? | 4% | 16% | -28% | 28% | 27%
CCc1nn(CC(=O)NCc2ccc(OC)c(OC)c2)c(=O)c2cc3sc(C)cc3n12 | -5% | . | . | 0% | . | .
O=C(Nc1cccnc1)Nc1ccc(Br)cc1Cl | -21% | 3% | -1% | -9% | 8% | 4%
Cc1cccc(-c2noc(CN(C(=O)c3ccccc3Cl)C(C)C)n2)c1 | 2% | . | . | -8% | . | .
CC(C)c1ccc(CN(Cc2ccco2)c2cnc(S(C)(=O)=O)nc2C(=O)Nc2ccc(F)cc2)cc1 | 1% | . | . | . | . | .
CCCCOc1ccc(C(=O)Nc2ccc(-c3nc4ccccc4s3)cc2C)cc1 | -16% | . | . | -15% | . | .
O=C(/C=C/c1ccccc1[N+](=O)[O-])c1ccccc1Br | ? | -13% | -1% | 25% | 17% | 13%
Cc1ccc(C(=O)NNC(=S)Nc2cccc3ccccc23)s1 | 11µM* | 4% | . | . | 1% | 28%
COc1cc2c(cc1NC(=O)C1CCCO1)oc1ccccc12 (stereo not drawn) | 6µM* | 4.6µM* | 2% | 25µM* | 4µM* | 3.5µM*
O=C(/C=C/c1cccc(F)c1)N1CCc2ccccc21 | 0.85µM* | 1.8µM* | ? | 2.5µM* | 1.1µM* | 0.63µM*
O=C(N/N=C/c1ccncc1)c1cc([N+](=O)[O-])cc([N+](=O)[O-])c1O | 27µM* | 3% | 1% | 11% | -4% | -10%
O=C(CNC(=O)c1ccc2c(c1)OCCO2)N/N=C/c1ccco1 | -6% | 3% | . | . | -1% | -9%
COc1cccc(-c2nnc3sc(CN4CCCCC4)cn23)c1 | -2% | . | . | . | . | .
CCc1cc(=O)oc2cc(OC(=O)c3ccco3)ccc12 | -9% | 1% | . | . | 2% | 0%
CCOc1ccc(C(=O)NCc2ccco2)cc1 | ? | ? | -8% | 9% | 22% | 22%
O=C(CN1C(=O)COc2ccccc21)NCCCN1CCOCC1 | 4% | 1% | . | . | 0% | 1%
CC[C@H]1OC(=O)[C@H](C)[C@@H](O[C@H]2C[C@@](C)(OC)[C@@H](O)[C@H](C)O2)C(C)[C@@H](O[C@@H]2O[C@H](C)C[C@H](N(C)C)[C@@H]2O)[C@](C)(OC)C[C@@H](C)C(=O)[C@H](C)[C@@H](O)[C@]1(C)O (stereo partly drawn) | . | . | -6% | -8% | . | .
N#Cc1c(/N=C/c2ccco2)sc2c1CCC2 | 2.4µM* | 2% | -28% | . | -3% | -1%
C#C[C@]1(O)CC[C@@H]2[C@H]3CCC4=CCCC[C@@H]4[C@@H]3CC[C@@]21C | . | . | 4%[17.1 µM] | 8%[20.6 µM] | . | .
CN(C)/C=C/C(=O)c1cnc(-c2ccc(Cl)cc2)s1 | 2.7µM* | ? | -8% | 10µM* | 1µM* | 0.5µM*
COc1cccc(-c2nnn(CC(C)=O)n2)c1 | 6.7µM* | ? | -7% | 13µM* | 2.8µM* | 2.5µM*
C/C(=N\NC(=O)CSc1nc2ccccc2o1)c1ccc(O)cc1 | 17µM* | 9% | 1% | 10% | 1% | 3%
Cc1ccc(OCC(=O)NC2=NCCS2)cc1 | 11µM* | 4% | -7% | -17% | 24% | 20%
SMILES | FLuc counter | ELG1 genotoxic | KinaseGlo FLuc | SMN2 splice enh | NPC1 prom act | Rab9 prom act
Cc1c(NC(=O)c2ccc3c(c2)C(=O)N(Cc2ccco2)C3=O)cccc1C(=O)O | 15µM* | 1% | 3% | -8% | 0% | -9%
c1ccc(-n2ncc3c(NCCN4CCOCC4)ncnc32)cc1 | ? | 13µM* | -8% | . | ? | 11%
COc1ccc(CCNC(=O)Cc2c(C)c3c(cc(C)c4c(C)c(C)oc43)oc2=O)cc1 | 1% | . | . | 5% | . | .
Cc1ccc(-c2nc(Nc3ccc(O)cc3)c3ccccc3n2)cc1 | 24µM* | 9% | . | . | 15% | 16%
CCOc1ccc(NC(=O)CSc2oc(-c3ccc(C)cc3)nc2S(=O)(=O)c2ccc(C)cc2)cc1 | 2% | . | . | 7% | . | .
COc1ccc(C(=O)N/N=C(\C)c2cccc(NC(=O)c3ccc(F)cc3)c2)c(OC)c1 | 4.3µM* | 3% | . | . | 30% | 30%
